BRCA1 expr act = qHTS Assay to Identify Small Molecule Activators of BRCA1 Expression. 380,000 tested, 1.1% active. Potency, µM (titrated, usually from 46.1 µM), hits mostly activators. MCF7-BRCA1-FFLuc reporter, luminescence, 48 h; response scale: scaled: vehicle 0%, 10 µM genistein 100%; note: nearly all actives have a fitted effect of over 80% in size
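First, MCF7-BRCA1-FFLuc cells (2000/well) attach for 2 h; next, compounds are pin-added and incubated 48 h at 37 °C; finally, luciferase reagent is added and luminescence read after 15 min.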
Mm-Cpn inhibitor = Inhibitors of TCP-1 ring complex (TRiC) of Methanococcus maripaludis (MmCpn): qHTS | Chaperonin Mm-Cpn (Methanococcus maripaludis) | purified Mm-Cpn ATPase, ADP Transcreener TR-FRET | Potency, µM (series often up to 76.9 µM), actives largely listed as inhibitors | 330,000 tested, 0.031% active; note: nearly all actives have a fitted effect of over 80% in size
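Eu-cryptate anti-ADP/ADP-d2 competition gives a ratio inversely related to ADP. Enzyme at 25 nM was pre-exposed to compound for 10 min, then given 10 uM ATP for 30 min, 37°C throughout.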
CCT chaperon mod = High-Throughput Screening for Modulators of Cytosolic Chaperonin Activity; 360,000 tested, 0.3% active; AID 651819, 2012; purified chaperonin ATPase assay, HTRF ADP detection, 30 min; activity change, % (test concentration not listed), hits read low; in the data active = activity change below about -30%
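TRiC (40 or 20 nM final, by batch activity) in 30 mM Tris pH 7.4, 100 mM KCl, 5 mM MgCl2, 1 mM DTT was treated with compound at 76 uM single dose, then 10 uM ATP, 30 min at 37 °C. ADP was read by HTRF Transcreener.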
Akt phos inh = HTS Assay for Inhibitors of Akt Phophorylation: Primary Screen; Neuro2A IGF-stimulated pAkt S473 HTRF, 20 min; hits give low values; activity change, % for hits at 50 µM; 360,000 tested, 0.32% active; AID 651550, 2012; in the data active = activity change below about -80%; inconclusive = mostly about -51% to -80%
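Neuro2A cells (4,500/well, DMEM with 0.5% FBS) were treated with compound at a single 50 µM final concentration, stimulated with 6 nM IGF for 20 min at 37 °C, and lysed. Phospho-Akt Ser473 was read by HTRF as 665/615 ratio ×10^4.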
AT treatment = qHTS Assay for Identifying a Potential Treatment of Ataxia-Telangiectasia. AID 485349, 2010. Potency, µM (series often up to 57.5 µM), usual class: activators. 320,000 tested, 0.19% active. F2112 A-T fibroblasts, KAP-1 phosphorylation AlphaLISA; neocarzinostatin DNA damage 30 min before lysis; note: nearly all actives have a fitted effect of over 45% in size
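hTERT-immortalized A-T patient fibroblasts (F2112), 500 cells/well in OPTI-MEM, 1% FBS, got compounds for 60 min, then NCS for 30 min at 37C. Lysates were then assayed for phospho-KAP-1 by AlphaLISA (anti-pKAP1 donor, anti-KAP1 acceptor beads), 6 hr at 25C.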
Large screens that a line does not name were inactive. Sampled rows, rich in hits. Any-hit rate of the full collection: about 1.8%. Unless noted, calls come from the whole dose curve; as a rule, active = well fitted curve in the direction sought with a large enough effect; inconclusive = small, poorly fitted or top-dose-only effect, or another doubt; inactive = no such curve, though single readings can be large; an effect the other way counts as inactive or inconclusive.

CCOCCn1c(COc2ccc(C)cc2)nc2ccccc21	BRCA1 expr act inconclusive
OC(CCCN1CCCCC1)(c1ccccc1)c1ccc(C(F)(F)F)cc1 (stereo not given)	none (no result: Mm-Cpn inhibitor, AT treatment)
Cc1ccc(C(=O)Nc2ccon2)cc1S(=O)(=O)N1CCCCCC1	none (no result: AT treatment)
O=C(NCc1cccs1)c1cc(-c2ccccc2)on1	BRCA1 expr act 5µM
CCn1cnc2cc(NCc3ccc(C)cc3)ccc21	BRCA1 expr act 3.5µM
O=c1c(Cl)c(Cl)cnn1-c1ccccc1	none
CCOC(=O)N1CCN(S(=O)(=O)c2ccc(OCC)c(C)c2)CC1	none
O=C(N=C1N=C2C=CC=CN2Cc2ccccc21)c1ccc(S(=O)(=O)N2CCOCC2)cc1	BRCA1 expr act 10µM
CC(C)CC(=O)Nc1cccc(-c2cn3ccsc3n2)c1	none
CCOc1c(C)cnc2c1c(=O)n(Cc1ccccc1Cl)c(=O)n2C	none
O=C(N=C1N=C2C=CC=CN2Cc2ccccc21)c1ccc(S(=O)(=O)N2CCCC2)cc1	BRCA1 expr act inconclusive
Cc1nccn1CC(O)Cn1c2ccccc2c2ccccc21 (stereo not given)	Akt phos inh -101%
CC(=O)Oc1ccc2c(c1)CCC1C2CCC2(C)C(OC(C)=O)CCC12 (stereo not given)	none (no result: Mm-Cpn inhibitor, AT treatment)
CCn1cnc2cc(NCc3cccs3)ccc21	BRCA1 expr act 14µM
Cc1cnc(/C=C/c2ccc(N(C)C)cc2)cn1	none (no result: Mm-Cpn inhibitor, CCT chaperon mod, Akt phos inh, AT treatment)
Cc1ccc(SCCN2CCC(C)CCC2=O)cc1 (stereo not given)	BRCA1 expr act 8.9µM
COCCn1c(COc2ccc(C)cc2)nc2ccccc21	BRCA1 expr act 11µM
Cc1ccc(SCCC(=O)N2CCC(C)CC2)cc1	BRCA1 expr act 10µM (no result: AT treatment)
CCc1cc(C(=O)c2ccc(OC)cc2)c(N)s1	none
CCOC(=O)c1cccc(NC(=O)c2cc(S(=O)(=O)N3CCCCCC3)cn2C)c1	none (no result: Mm-Cpn inhibitor, CCT chaperon mod, Akt phos inh, AT treatment)
CCCc1cc(=O)n2[nH]c(C)c(-c3ccccc3)c2n1	CCT chaperon mod -57
Cc1ccc(N2C(=O)[C@@H]3Cc4ccccc4CN3C2=O)cc1	none
Cc1onc(-c2ccccc2Cl)c1C(=O)NCc1ccccn1	none
CCOC(=O)CSc1nc2cccnc2n1C	none
CC(C)CNc1ncnc2c1ncn2[C@H]1CN(CCN2CCOCC2)C[C@@H](CO)O1	none (no result: Mm-Cpn inhibitor, AT treatment)
CCC(=O)N1CCc2cc(Br)cc(S(=O)(=O)N3CCCC(C(=O)N(C)c4ccc(Br)cc4)C3)c21 (stereo not given)	none (no result: Mm-Cpn inhibitor, CCT chaperon mod, Akt phos inh, AT treatment)
CC(C)(C)C1CCC(=O)N(CCSc2ccccc2)CC1 (stereo not given)	BRCA1 expr act 3.5µM
Cc1csc(NC(=O)Cc2ccc(Cl)cc2)n1	BRCA1 expr act inconclusive (no result: Mm-Cpn inhibitor, AT treatment)
CC(C)c1ccc(N2C(=O)[C@@H]3Cc4ccccc4CN3C2=O)cc1	Akt phos inh -108%
CCCc1cc(=O)oc2cc(C)cc(OCC(=O)NC(Cc3ccc(Cl)cc3)C(=O)O)c12 (stereo not given)	none
CC1CCCCC1NC(=S)NC(=O)c1ccccc1Cl (stereo not given)	none
O=C(Nc1nc(-c2cccs2)cs1)C1CC(=O)N(c2ccc3c(c2)OCCO3)C1 (stereo not given)	none (no result: Mm-Cpn inhibitor, CCT chaperon mod, Akt phos inh, AT treatment)
Cc1nc(C)c(C(=O)OCC(=O)NCCc2ccc(F)cc2)s1	none
COC(=O)c1cc(NC(=O)[C@H](CCS(C)(=O)=O)N2Cc3ccccc3C2=O)cc(C(=O)OC)c1	none (no result: Mm-Cpn inhibitor, CCT chaperon mod, Akt phos inh, AT treatment)
CN(c1cnn(-c2ccccc2)c(=O)c1Cl)n1cccc1	BRCA1 expr act 11µM
CN(C)C(CNC(=O)c1cccc(S(=O)(=O)N(C)C)c1)c1ccccc1 (stereo not given)	none
CN(C)C(CNC(=O)c1cccc(S(=O)(=O)N2CCN(c3ccccc3)CC2)c1)c1ccccc1 (stereo not given)	CCT chaperon mod -46 (no result: Mm-Cpn inhibitor, AT treatment)
CCOC(=O)[C@H]1[C@H]2COc3ccc(C)cc3[C@@H]2N2C(=O)c3cc(C)ccc3NC(=O)[C@@]12C	none
O=c1c(N2CCCCC2)coc2ccccc12	BRCA1 expr act 8.9µM
CN(C)C(=O)COc1ccccc1C(=O)OCC(=O)Nc1ccc(Oc2ccc(Br)cc2)cc1	none (no result: Mm-Cpn inhibitor, CCT chaperon mod, Akt phos inh, AT treatment)
CN(C(=O)COC(=O)CNS(=O)(=O)/C=C/c1ccccc1)C1CCS(=O)(=O)C1 (stereo not given)	Akt phos inh -123%
CCCCc1cc(=O)oc2cc(C)cc(OCC(=O)NC(Cc3ccc(Cl)cc3)C(=O)O)c12 (stereo not given)	CCT chaperon mod -60
COc1cc(S(=O)(=O)NC2CCCCC2)ccc1Cl	Akt phos inh -119%
CCSc1nc2ccccc2n1CCOc1ccccc1	BRCA1 expr act 14µM (no result: AT treatment)
CC(NC(=O)c1cc(COc2c(F)cccc2F)on1)c1cnn(-c2ccccc2)c1 (stereo not given)	BRCA1 expr act 7.1µM
CC(=O)N/C(=C\c1ccccc1)C(=O)OCC(=O)N(C)C1CCS(=O)(=O)C1 (stereo not given)	none
CC(C)C(=O)Nc1ccc2oc(-c3cc(F)c(F)cc3Cl)nc2c1	BRCA1 expr act 2.8µM, Mm-Cpn inhibitor inconclusive
CCCOc1ccc(-c2csc(N)n2)cc1[N+](=O)[O-]	BRCA1 expr act 7.9µM
CC(C)(C)CC(=O)Nc1cccc(-c2cn3cccnc3n2)c1	BRCA1 expr act 8.9µM
CCn1cnc2cc(NC(=O)c3cccs3)ccc21	BRCA1 expr act 13µM
CC(=O)Nc1ccc(NS(=O)(=O)c2ccc3[nH]c4c(c3c2)CCCCC4)cc1	none (no result: Mm-Cpn inhibitor, CCT chaperon mod, Akt phos inh, AT treatment)
CC1Cc2ccccc2N1C(=O)CN1C(=O)CN(C)C(=O)c2ccccc21 (stereo not given)	CCT chaperon mod -35 (no result: AT treatment)
COc1ccc(S(=O)(=O)N2CCC(C(=O)NC3CCCCC3)CC2)cc1OC	none
Cc1ccc(CNc2ccc3c(c2)ncn3C(C)C)cc1	BRCA1 expr act 5µM
COc1ccc(S(=O)(=O)N2CCN(C(=O)NC3CCCCC3)CC2)cc1OC	Akt phos inh -106%
CC(=O)c1ccc(NC(=S)NCCc2ccccn2)cc1	BRCA1 expr act 10µM
